Rows were chosen to be rich in hits. Some 1.7% of all compounds tested hit in one or more screens of this group.
Peg3 imprint: inducers of genomic imprint erasure in mouse ES cells. mouse ES Peg3-LacZ reporter, beta-gal luminescence, 40 h. Potency, µM (top dose mostly 60.7 µM), actives largely listed as activators. hit rate 0.02% among 110,000
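Each well holds 300 Peg3LacZ-Neo (maternal) female ES cells incubated 40 h at 37C, 5% CO2. LacZ is measured by BetaGlo luminescence, with AC50 and maximum efficacy derived from dose-response curves.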
IkB signaling: IkB pathway inhibition in ABC-DLBCL cells | AID 445 | hit rate 0.04% among 110,000 | ABC-DLBCL IkBa-CBG/CBR dual luciferase ratio, 4 h; response scale: scaled: untreated 0%, proteasome inhibitor 100% | Potency, µM (doses to about 57.1 µM); active = well fitted curve in the direction sought with a large enough effect in the signal ratio, not every such curve was filed as active; inconclusive = small, poorly fitted or top-dose-only effect, or a change in a side signal; the % refers to the signal ratio;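 note: the direction sought is a rising ratio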
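In this assay, an IκBα–CBG68 fusion accumulates when IKK-driven degradation is blocked; native CBR normalizes for cell number. OCI-Ly3 cells were treated 4 h with compound and doxycycline, then green and red light read after Chroma-Glo addition.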
p53ts 39C tox: p53ts cell cytotoxicity, nonpermissive temperature; H1299-p53A138V viability at 39C, ATP luminescence, 24 h; Potency, µM (series often up to 46.1 µM), hits mostly cytotoxic; hit rate 1.5% among 130,000; AID 902; note: nearly all actives have a fitted effect of over 55% in size
p53ts 32C tox: cytotoxicity in p53ts cells at permissive temperature. H1299-p53A138V at 32C, ATP luminescence viability, 24 h. Potency, µM (top dose mostly 46.1 µM), usual class: cytotoxic. hit rate 0.93% among 130,000; note: nearly all actives have a fitted effect of over 55% in size
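Cells: H1299 p53ts (A138V), 600/well, pre-incubated 16–30 h at 37C. Cpd up to 46 uM, 24 h, 32C. Readout: ATPlite luminescence, 20 min RT. Normalization: DMSO vs tamoxifen 100 uM. AC50 by Hill equation.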
Hits are given with their value; - = inactive; ? = inconclusive; . = no result given; ! = repeats disagree; [ ] = another dose, or the depositor's remark. Unless noted, calls come from the whole dose curve; as a rule, active = well fitted curve in the direction sought with a large enough effect; inconclusive = small, poorly fitted or top-dose-only effect, or another doubt; inactive = no such curve, though single readings can be large; an effect the other way counts as inactive or inconclusive.

SMILES | Peg3 imprint | IkB signaling | p53ts 39C tox | p53ts 32C tox
COc1ccc(C(=O)/C=C/c2cn(CC(O)CN(CC(C)C)CC(C)C)c3ccccc23)cc1 (centres undefined) | -[10.9 µM] | - | - | -
Cc1cc(C)c(C#N)c(SCC(=O)Nc2ccccc2C(N)=O)n1 | - | - | 2µM | 13µM
O=C1NCCCC2c3cc(O)c4ccccc4c3OC12N1CCCCC1 (centres undefined) | - | ? | 7.9µM | 6.3µM
Nc1nc(-c2ccc3c(c2)CCCC3)cs1 | - | - | 13µM | ?
CCOc1ccc(C(=O)Nc2ccc3oc(-c4ccc(Br)cc4)nc3c2)cc1 | -[10.9 µM] | - | - | -
Cc1nc(Nc2nc3ccccc3o2)nc2c1CCC2 | - | - | 16µM | 13µM
COc1cc(OC)cc(C(=O)Nc2ccc3c(c2)OCCO3)c1 | -[10.9 µM] | ? | 3.98µM | 12.6µM
CCOc1ccc(-c2cccc(NS(=O)(=O)c3ccc(C)s3)c2)nn1 | -[10.9 µM] | - | - | -
O=C(N/N=C/c1ccco1)c1cc(-c2ccccc2)n[nH]1 | . | . | - | -
O=c1oc(-c2cccs2)nc2sc3c(c12)CCCCC3 | - | ? | 10µM | 13µM
CCCN(CCC)CC(O)Cn1cc(/C=C/C(=O)c2ccc(Br)cc2)c2ccccc21 (centres undefined) | -[10.9 µM] | ? | 7.9µM | -
CC(=O)Nc1ccc(S(=O)(=O)Nc2cccc(-c3ccc(N4CCC(C)CC4)nn3)c2)cc1 | -[10.9 µM] | ? | 3.5µM | 2.5µM
Oc1c(Br)cc(Br)c2cccnc12 | - | . | 7.9µM | ?
CCCCCn1c(=N)n(CC(O)COc2ccccc2OC)c2ccccc21 (centres undefined) | - | ? | 20µM | ?
COc1ccc(O[C@H]2C=C[C@@H](c3ccccc3)O[C@H]2COC(=O)CC/C(C)=N\O[C@@H](C)c2cc(-c3c(C)cc(C)cc3C)no2)cc1 | . | . | -[9.22 µM] | -[9.22 µM]
CCOC(=O)c1nnn(CC(=O)NC(=O)Nc2cccc(CC)c2)c1C(=O)OCC | -[10.9 µM] | ? | - | -
COc1ccc(Cl)cc1NC(=O)C1CCN(c2ncnc3c2nc2n3CCCCC2)CC1 | . | . | . | -
Cc1cc(-c2ccc(N=Nc3ccc4c(S(=O)(=O)O)cc(S(=O)(=O)O)c(N)c4c3O)c(C)c2)ccc1N=Nc1ccc2c(S(=O)(=O)O)cc(S(=O)(=O)O)c(N)c2c1O | - | ? | 16µM | 13µM
Cc1ccc(NC(=O)c2ccccc2O)cc1 | - | ? | 10µM | 14.1µM
CN1CCN(c2ncc3nc(-c4cc(F)cc(F)c4)c(=O)n(C4CC4)c3n2)CC1 | - | -[11.4 µM] | ? | -
Nc1ccc2nc(-c3cc(Cl)c(N)c(Cl)c3)[nH]c2c1 | . | . | ? | 14.1µM
Cc1ccc2scc(N3CCN(c4cccc(C(F)(F)F)c4)CC3)c(=O)c2c1 | -[10.9 µM] | - | ? | -
NC(=O)CSc1ncc2c(n1)-c1ccccc1N(Cc1cccc(F)c1)S2(=O)=O | -[10.9 µM] | - | - | -
OC[C@H]1O[C@@H](n2cnc3c(NCCc4ccccc4)ncnc32)[C@H](O)[C@H]1O | - | . | - | -
COc1ccc(-c2cc(C(=O)N/N=C/c3ccc(O)cc3)[nH]n2)cc1 | . | . | - | ?
SMILES | Peg3 imprint | IkB signaling | p53ts 39C tox | p53ts 32C tox
CCOc1ccccc1NC(=O)Cn1c(=O)n(-c2ccc(C)c(C)c2)c(=O)c2c(C)c(C(=O)N(C)C)sc21 | -[10.9 µM] | - | 13µM | -
O=C(O)/C=C(/C(=O)O)[C@]12CCN3CC4=CCO[C@@H]5CC(=O)N[C@@H]1C5[C@H]4C[C@H]32 (some centres undefined) | -[10.9 µM] | . | . | .
O=C(NCc1cccnc1)C1CCN(Cc2cc3ccccc3n2Cc2ccccc2)CC1 | -[10.9 µM] | - | - | -
Cc1[nH]c2ccccc2c1C1(O)C(=O)N(Cc2ccccc2)c2ccc(Br)cc21 (centres undefined) | -[10.9 µM] | ? | 13µM | -
Cc1cc(C)c(/C=C2/C(=O)Nc3ccccc32)[nH]1 | . | - | ? | -
COc1ccc(NC(=O)c2cc3ccccn3n2)cc1 | - | ? | 7.94µM | 10µM
NCS(=O)(=O)O | -[10.9 µM] | -[11.4 µM] | -[9.22 µM] | -[9.22 µM]
CN(C)CCNS(=O)(=O)N(C)C | -[10.9 µM] | -[11.4 µM] | -[9.22 µM] | -[9.22 µM]
Cc1c(C)c2c(c(C)c1O)CCC(C)(COc1ccc(CC3SC(=O)NC3=O)cc1)O2 (centres undefined) | - | . | . | .
O=C(Nc1nc2ccccc2[nH]1)c1ccccc1F | - | ? | 1.6µM | 1.3µM
COc1ccccc1C1Nc2c(sc3nc(C)cc(C)c23)C(=O)N1c1ccccc1 (centres undefined) | -[10.9 µM] | ? | 12.6µM | ?
Cc1ccc(C(=O)Nc2nc3ccc(S(C)(=O)=O)cc3s2)o1 | . | . | 12.6µM | 11.2µM
COc1ccc(NS(=O)(=O)c2ccc3[nH]c4c(c3c2)CCCC4)cc1Cl | . | . | . | -
Cn1c(CN2CCCCC2)nc2cc(NC(=O)c3cccc(Br)c3)ccc21 | -[10.9 µM] | ? | - | -
COc1ccc(CC(=O)c2ccccc2C(=O)O)cc1 | - | - | 10µM | ?
CN(C)c1ccc(NC(=O)CCCc2ccccc2)cc1 | - | - | - | -
O=C(Cc1ccc(Cl)c(Cl)c1)OCCN1CCCC1 | - | - | - | -
Cc1cc(C)c(NC(=O)Cn2nnc3sc4c(c3c2=O)CCC(C(C)(C)C)C4)c(C)c1 (centres undefined) | -[10.9 µM] | - | 12.6µM | ?
CCOc1ccc(NC(=O)c2nc(S(=O)(=O)Cc3ccccc3F)ncc2Cl)cc1 | -[10.9 µM] | ? | 7.9µM | 14µM
CCCN=C(N)NCCC[C@H](N)C(=O)O | - | - | - | -
CCOc1ccccc1Nc1nc(-c2cccc(Cl)c2)c2c(n1)-c1ccccc1OC2 | -[10.9 µM] | ? | 12.6µM | ?
O=C(NCc1ccc(F)cc1)C(=O)NCC(c1ccco1)S(=O)(=O)c1cccs1 (centres undefined) | ? | - | - | -
N#Cc1cccc(NC(=O)c2cc3c(s2)-c2ccc(Cl)cc2SC3)c1 | -[10.9 µM] | - | 10µM | ?

High-throughput results (PubChem BioAssay)
